# According to the supplement of paper PMC10849652:
# Of roughly 7,900 targets only a part is listed; those with a hit were picked by preference. About 0.6% of all pairs of compound and target were hits. A number with no mark means an inactive call.
# Assays:
# Assay in all cases: log2 fold change, soluble protein after heating vs DMSO (PISA); higher = thermal stabilisation; K562 cells, 10 uM, 30 min; active = over 0.2 and 3.5 SD of the protein, either way, in both replicates (recomputed)
# [1] = compound: CC1=C(C=C(C=C1)NC(=O)C2=CC(=CC=C2)C(C)(C)C#N)NC3=CC4=C(C=C3)N=CN(C4=O)C
# In short: (§1)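 K562 cells at 2×10^6 cells/mL were treated with 10 μM compound for 30 min. Aliquots were heated for 3 min across 48°C-58°C, pooled, and extracted in PBS with 0.5% NP-40 at 4°C; soluble protein was the supernatant after 21,000xg for 90 min. Soluble protein was quantified by TMTpro 16plex LC-MS/MS with channel sums equalised, and reported as log2 fold change in thermal stability against DMSO controls, with values from duplicates.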
# [2] = compound: CC1=C(C=C(C=C1)NC(=O)C2=CC(=CC=C2)N(C)C)NC(=O)C3=CC=C(C=C3)O
# In short: as §1
# [3] = compound: CC1=CC=C(C=C1)SC2=C3C=C(SC3=CN=C2)C(=O)N
# In short: as §1
# [4] = compound: CC1=NC(=CC=C1)C2=C(N=C(N2)C(C)(C)C)C3=CC4=NC=CN=C4C=C3
# In short: as §1
# Nexturastat A = compound: CCCCN(Cc1ccc(C(=O)NO)cc1)C(=O)Nc1ccccc1 [Nexturastat A]
# In short: as §1
# vemurafenib = compound: CCCS(=O)(=O)Nc1ccc(F)c(C(=O)c2c[nH]c3ncc(-c4ccc(Cl)cc4)cc23)c1F [vemurafenib]
# In short: as §1
# [5] = compound: CCCS(=O)(=O)Nc1ccc(F)c(C(=O)c2c[nH]c3ncc(Cl)cc23)c1F
# In short: as §1
# [6] = compound: CCCc1cc(C)[nH]c(=O)c1CNC(=O)c1cc(-c2ccnc(N3CCN(C)CC3)c2)cc2c1cnn2C(C)C
# In short: as §1
# givinostat = compound: CCN(CC)Cc1ccc2cc(COC(=O)Nc3ccc(C(=O)NO)cc3)ccc2c1 [givinostat]
# In short: as §1
# barasertib = compound: CCN(CCCOc1ccc2c(Nc3cc(CC(=O)Nc4cccc(F)c4)[nH]n3)ncnc2c1)CCOP(=O)(O)O [barasertib]
# In short: as §1
# [7] = compound: CC[C@@H]1C(=O)N(C)c2cnc(Nc3ccc(C(=O)NC4CCN(C)CC4)cc3OC)nc2N1C1CCCC1
# In short: as §1
# volasertib = compound: CC[C@@H]1C(=O)N(C)c2cnc(Nc3ccc(C(=O)N[C@H]4CC[C@H](N5CCN(CC6CC6)CC5)CC4)cc3OC)nc2N1C(C)C [volasertib]
# In short: as §1
# [8] = compound: CC[C@H](C)N1C=C(C2=C(C=C(C=C21)C3=CN=C(C=C3)N4CCNCC4)C(=O)NCC5=C(C=C(NC5=O)C)C)C
# In short: as §1
# epoxomicin = compound: CC[C@H](C)[C@@H](C(=O)N[C@@H]([C@@H](C)O)C(=O)N[C@@H](CC(C)C)C(=O)[C@]1(CO1)C)NC(=O)[C@H]([C@@H](C)CC)N(C)C(=O)C [epoxomicin]
# In short: as §1
# [9] = compound: CCn1c(C(=O)N(C2CC2)C2CC2)cc2c3c(ncn3C)c(Nc3cc(C)n(C)n3)nc21
# In short: as §1
# [10] = compound: CCn1cc(-c2ccnc3[nH]c(-c4cccc(CN(C)C)c4)cc23)c(-c2ccc(NC(=O)N(C)C)cc2)n1
# In short: as §1
# [11] = compound: CN(C)CC(=O)Nc1ccc2[nH]c(=O)c3ccccc3c2c1
# In short: as §1
# rosiglitazone = compound: CN(CCOC1=CC=C(C=C1)C[C@H]2C(=O)NC(=O)S2)C3=CC=CC=N3 (racemic) [rosiglitazone]
# In short: as §1
# [12] = compound: CN1C2=C(C3=C1C(=O)N(N=C3)CC4=CC(=CC=C4)N)SC(=C2)S(=O)C
# In short: as §1
# [13] = compound: CN1CCC(CNc2ccc3ncc(-c4cccc(OC(F)(F)F)c4)n3n2)CC1
# In short: as §1
# Sequence of UniProt Q9H269 (Q9H269 whole entry, looked up): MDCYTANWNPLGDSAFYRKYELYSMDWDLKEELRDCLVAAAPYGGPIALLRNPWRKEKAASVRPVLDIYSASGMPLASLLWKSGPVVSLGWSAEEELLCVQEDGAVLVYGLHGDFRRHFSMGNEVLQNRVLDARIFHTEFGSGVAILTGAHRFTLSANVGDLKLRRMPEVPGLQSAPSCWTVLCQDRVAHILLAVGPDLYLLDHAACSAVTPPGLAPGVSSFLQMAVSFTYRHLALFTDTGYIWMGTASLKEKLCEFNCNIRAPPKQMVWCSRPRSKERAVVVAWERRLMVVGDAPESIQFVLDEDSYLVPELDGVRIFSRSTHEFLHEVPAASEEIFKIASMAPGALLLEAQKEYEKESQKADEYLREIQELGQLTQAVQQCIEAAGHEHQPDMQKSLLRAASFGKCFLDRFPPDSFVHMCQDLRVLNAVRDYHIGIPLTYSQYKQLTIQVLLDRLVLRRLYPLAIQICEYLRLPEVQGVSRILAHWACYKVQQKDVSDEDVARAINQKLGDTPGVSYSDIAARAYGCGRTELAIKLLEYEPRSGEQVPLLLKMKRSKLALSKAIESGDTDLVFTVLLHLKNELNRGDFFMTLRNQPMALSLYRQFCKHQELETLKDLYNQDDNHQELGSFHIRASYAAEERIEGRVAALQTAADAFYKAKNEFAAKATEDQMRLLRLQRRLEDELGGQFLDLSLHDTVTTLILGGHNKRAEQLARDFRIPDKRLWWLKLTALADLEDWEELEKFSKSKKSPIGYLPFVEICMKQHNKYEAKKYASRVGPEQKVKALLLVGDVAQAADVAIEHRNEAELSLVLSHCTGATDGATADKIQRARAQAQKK
# Sequence of UniProt Q9Y2I8 (Q9Y2I8 whole entry, looked up): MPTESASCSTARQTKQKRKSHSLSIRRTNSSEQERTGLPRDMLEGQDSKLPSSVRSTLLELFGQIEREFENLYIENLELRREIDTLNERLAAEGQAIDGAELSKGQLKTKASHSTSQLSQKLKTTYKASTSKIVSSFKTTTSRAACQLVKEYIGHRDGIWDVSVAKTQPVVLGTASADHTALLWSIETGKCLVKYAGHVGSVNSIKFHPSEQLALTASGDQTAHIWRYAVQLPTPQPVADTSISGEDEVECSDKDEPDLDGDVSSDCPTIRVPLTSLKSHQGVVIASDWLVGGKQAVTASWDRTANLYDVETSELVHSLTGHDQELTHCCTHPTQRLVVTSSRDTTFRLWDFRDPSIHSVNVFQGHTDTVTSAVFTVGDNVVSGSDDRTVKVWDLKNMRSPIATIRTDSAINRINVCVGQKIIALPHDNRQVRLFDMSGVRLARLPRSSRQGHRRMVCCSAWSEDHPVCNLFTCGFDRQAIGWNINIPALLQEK
# Sequence of UniProt Q9UID3 (Q9UID3 whole entry, looked up): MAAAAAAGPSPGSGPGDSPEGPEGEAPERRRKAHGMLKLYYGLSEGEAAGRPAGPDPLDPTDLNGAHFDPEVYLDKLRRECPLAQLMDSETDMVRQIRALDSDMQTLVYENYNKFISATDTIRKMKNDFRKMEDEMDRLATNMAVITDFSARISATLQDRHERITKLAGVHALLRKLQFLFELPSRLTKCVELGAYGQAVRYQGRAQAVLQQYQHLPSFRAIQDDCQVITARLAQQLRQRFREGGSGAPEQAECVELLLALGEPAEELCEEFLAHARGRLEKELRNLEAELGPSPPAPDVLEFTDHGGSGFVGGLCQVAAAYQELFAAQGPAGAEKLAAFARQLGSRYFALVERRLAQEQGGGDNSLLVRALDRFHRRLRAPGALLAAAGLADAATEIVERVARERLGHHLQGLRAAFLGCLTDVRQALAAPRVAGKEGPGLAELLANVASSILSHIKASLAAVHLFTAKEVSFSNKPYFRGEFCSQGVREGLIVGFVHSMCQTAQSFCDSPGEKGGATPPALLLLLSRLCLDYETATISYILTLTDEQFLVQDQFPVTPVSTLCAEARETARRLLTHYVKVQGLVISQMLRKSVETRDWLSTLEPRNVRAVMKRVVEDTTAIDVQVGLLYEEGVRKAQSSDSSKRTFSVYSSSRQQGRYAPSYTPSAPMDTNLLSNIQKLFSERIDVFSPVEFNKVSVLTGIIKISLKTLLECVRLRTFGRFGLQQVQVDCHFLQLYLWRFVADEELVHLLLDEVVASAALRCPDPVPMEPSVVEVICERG
# Sequence of UniProt Q9NX61 (Q9NX61 whole entry, looked up): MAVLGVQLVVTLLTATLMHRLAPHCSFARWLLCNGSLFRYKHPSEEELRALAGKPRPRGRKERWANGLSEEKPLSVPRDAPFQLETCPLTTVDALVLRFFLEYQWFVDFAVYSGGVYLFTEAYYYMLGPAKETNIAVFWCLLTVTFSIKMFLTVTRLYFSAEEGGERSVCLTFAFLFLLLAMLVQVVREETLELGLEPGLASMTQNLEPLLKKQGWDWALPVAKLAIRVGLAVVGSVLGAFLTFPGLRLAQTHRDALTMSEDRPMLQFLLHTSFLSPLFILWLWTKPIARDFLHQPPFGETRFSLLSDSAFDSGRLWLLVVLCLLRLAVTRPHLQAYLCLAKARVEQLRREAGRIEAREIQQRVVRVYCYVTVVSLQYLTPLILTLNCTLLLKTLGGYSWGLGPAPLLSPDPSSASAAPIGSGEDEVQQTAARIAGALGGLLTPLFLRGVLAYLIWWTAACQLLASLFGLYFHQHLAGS
# Sequence of UniProt P54578 (P54578 whole entry, looked up): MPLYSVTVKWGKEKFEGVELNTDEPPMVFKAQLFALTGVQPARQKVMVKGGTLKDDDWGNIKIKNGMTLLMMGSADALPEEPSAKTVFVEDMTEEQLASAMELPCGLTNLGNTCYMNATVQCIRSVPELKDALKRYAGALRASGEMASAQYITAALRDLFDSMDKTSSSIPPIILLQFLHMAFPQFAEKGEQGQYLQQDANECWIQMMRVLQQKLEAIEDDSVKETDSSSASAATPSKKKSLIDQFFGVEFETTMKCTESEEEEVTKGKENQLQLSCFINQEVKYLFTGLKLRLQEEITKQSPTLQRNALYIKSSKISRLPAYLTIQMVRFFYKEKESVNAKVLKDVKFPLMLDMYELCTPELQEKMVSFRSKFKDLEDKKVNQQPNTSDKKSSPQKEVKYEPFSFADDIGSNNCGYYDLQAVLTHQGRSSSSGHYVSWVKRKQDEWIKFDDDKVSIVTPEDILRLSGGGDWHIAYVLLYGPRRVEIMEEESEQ
# Sequence of UniProt Q86UV5 (Q86UV5 whole entry, looked up): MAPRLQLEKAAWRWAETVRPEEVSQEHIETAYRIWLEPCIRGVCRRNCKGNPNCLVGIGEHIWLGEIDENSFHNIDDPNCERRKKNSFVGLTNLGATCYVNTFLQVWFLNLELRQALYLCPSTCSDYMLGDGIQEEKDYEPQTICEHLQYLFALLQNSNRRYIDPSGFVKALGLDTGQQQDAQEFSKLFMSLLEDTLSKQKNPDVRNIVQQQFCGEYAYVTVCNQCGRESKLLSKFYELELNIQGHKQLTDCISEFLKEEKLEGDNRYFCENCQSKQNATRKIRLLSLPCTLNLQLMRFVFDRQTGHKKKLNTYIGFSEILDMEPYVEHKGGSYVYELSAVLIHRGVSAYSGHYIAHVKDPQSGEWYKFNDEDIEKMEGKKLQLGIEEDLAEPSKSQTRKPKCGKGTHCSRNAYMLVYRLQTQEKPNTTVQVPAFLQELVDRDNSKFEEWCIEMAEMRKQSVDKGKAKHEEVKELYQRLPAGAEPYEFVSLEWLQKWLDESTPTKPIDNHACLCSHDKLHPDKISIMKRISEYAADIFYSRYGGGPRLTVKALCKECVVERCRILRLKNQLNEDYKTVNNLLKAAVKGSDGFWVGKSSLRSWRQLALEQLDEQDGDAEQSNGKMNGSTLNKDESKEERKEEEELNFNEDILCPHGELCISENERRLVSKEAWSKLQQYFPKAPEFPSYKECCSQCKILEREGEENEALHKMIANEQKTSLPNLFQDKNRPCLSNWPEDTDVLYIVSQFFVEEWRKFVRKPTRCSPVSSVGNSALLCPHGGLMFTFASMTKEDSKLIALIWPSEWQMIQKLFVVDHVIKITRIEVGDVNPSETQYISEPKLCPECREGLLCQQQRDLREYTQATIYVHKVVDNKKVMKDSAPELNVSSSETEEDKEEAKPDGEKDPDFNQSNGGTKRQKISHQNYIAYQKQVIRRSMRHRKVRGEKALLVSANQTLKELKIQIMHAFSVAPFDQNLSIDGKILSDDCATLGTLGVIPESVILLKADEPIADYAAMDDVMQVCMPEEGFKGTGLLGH
# Sequence of UniProt Q5T3F8 (Q5T3F8 whole entry, looked up): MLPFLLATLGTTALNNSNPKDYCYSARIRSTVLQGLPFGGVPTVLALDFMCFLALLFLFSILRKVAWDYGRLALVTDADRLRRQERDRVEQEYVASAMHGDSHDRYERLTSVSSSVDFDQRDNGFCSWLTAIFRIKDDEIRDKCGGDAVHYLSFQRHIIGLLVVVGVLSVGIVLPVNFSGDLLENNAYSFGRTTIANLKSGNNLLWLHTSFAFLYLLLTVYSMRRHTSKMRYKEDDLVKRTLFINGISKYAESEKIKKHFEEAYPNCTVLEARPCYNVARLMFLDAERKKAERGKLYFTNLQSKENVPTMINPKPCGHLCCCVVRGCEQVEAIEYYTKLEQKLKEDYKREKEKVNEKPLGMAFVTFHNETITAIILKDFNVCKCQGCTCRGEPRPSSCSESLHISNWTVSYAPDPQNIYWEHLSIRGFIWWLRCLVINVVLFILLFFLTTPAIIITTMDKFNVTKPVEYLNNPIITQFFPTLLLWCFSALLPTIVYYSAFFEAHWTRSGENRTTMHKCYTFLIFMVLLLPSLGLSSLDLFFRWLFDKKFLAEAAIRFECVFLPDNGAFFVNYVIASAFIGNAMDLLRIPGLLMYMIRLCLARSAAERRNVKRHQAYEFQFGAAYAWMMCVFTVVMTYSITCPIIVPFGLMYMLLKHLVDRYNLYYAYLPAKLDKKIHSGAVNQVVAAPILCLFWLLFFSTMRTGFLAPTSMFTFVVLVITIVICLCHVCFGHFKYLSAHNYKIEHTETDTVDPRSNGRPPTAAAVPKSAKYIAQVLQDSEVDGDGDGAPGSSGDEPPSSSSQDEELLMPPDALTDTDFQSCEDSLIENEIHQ
Target,log2 fold change [1],log2 fold change [2],log2 fold change [3],log2 fold change [4],log2 fold change (Nexturastat A),log2 fold change (vemurafenib),log2 fold change [5],log2 fold change [6],log2 fold change (givinostat),log2 fold change (barasertib),log2 fold change [7],log2 fold change (volasertib),log2 fold change [8],log2 fold change (epoxomicin),log2 fold change [9],log2 fold change [10],log2 fold change [11],log2 fold change (rosiglitazone),log2 fold change [12],log2 fold change [13]
"VARS2, A0A0G2JL52",-0.003,0.005,-0.025,0.012,0.005,0.03,0.047,-0.018,-0.015,0.052,-0.024,0.001,0.08,0.011,0.006,-0.013,0.007,0.03,-0.016,-0.126
USP14 (UniProt P54578),0.023,-0.018,0.01,0.034,-0.069,0.021,0.093,0.012,-0.006,0.032,-0.08,-0.197,0.053,0.106,-0.005,-0.011,0.003,0.007,-0.082,-0.072
TP53BP1 isoform 2 (UniProt Q12888),-0.02,-0.032,0,-0.022,0.045,0,0.02,0.056,0.019,0.022,-0.024,-0.072,0.021,0,-0.01,0,0.008,-0.018,0.052,0.025
VPS16 (UniProt Q9H269),0.023,0.011,0.032,-0.013,0.038,0.017,0.109,0,0.075,-0.086,-0.244,-0.671 (active),0.042,0.045,0.003,-0.072,0.083,0.113,0.026,-0.316
TPM2 (UniProt P07951),0.048,-0.019,-0.047,0.212,-0.138,0.03,0.001,0.405,-0.011,0.04,-0.07,0.173,0.069,0.287,0.023,-0.04,-0.057,-0.024,-0.023,0.118
VTI1A (UniProt Q96AJ9),-0.039,0.015,0.011,0.095,-0.023,-0.014,-0.035,0.052,-0.013,-0.009,0.051,-0.002,-0.026,0.006,0.039,0.068,0.028,-0.017,0.01,-0.219 (active)
UXT isoform 2 (UniProt Q9UBK9),0.008,0.003,0.039,-0.074,0.904 (active),-0.023,-0.013,0.041,0.211,0.022,0.082,0.128,0.05,-0.038,-0.294,-0.248,0.015,0.022,-0.052,-0.126
VPS51 (UniProt Q9UID3),0,-0.031,-0.045,0.017,0.032,0.034,0.021,0.032,0.071,0.059,-0.028,-0.335 (active),-0.036,-0.015,-0.033,0.003,0.032,0.016,0.094,-0.135
USP48 isoform 8 (UniProt Q86UV5),0.128,-0.094,-0.054,0.119,-0.006,0.162,0.142,0.103,0.144,0.14,-0.55 (active),-0.84 (active),0.144,-0.058,-0.03,-0.047,0.195,0.064,-0.013,-0.459
TMEM120A (UniProt Q9BXJ8),0.181,0.007,0.115,-0.004,-0.259,0.06,0.085,-0.007,0.116,-0.006,0.127,-0.053,0.119,0.198,-0.011,-0.128,0.015,0.149,-0.061,0.07
VPS18 (UniProt Q9P253),0.051,-0.025,-0.029,-0.004,0.04,0.017,0.017,0.004,0.035,0.088,-0.22,-0.398 (active),0.086,-0.019,-0.009,-0.059,0.046,0.042,0.005,-0.231
U2AF1 isoform 2 (UniProt Q01081),-0.011,-0.078,-0.01,0.091,0.011,0.074,0.071,-0.009,0.022,0.009,-0.217,-0.57 (active),0.051,-0.02,0.015,-0.015,0.071,-0.007,-0.021,-0.036
UTP14A (UniProt Q9BVJ6),0.028,0.008,-0.002,-0.068,0.194,-0.066,0.028,0.109,0.048,-0.112,0.092,0.176,0.028,-0.144,0.028,0.106,-0.136,-0.106,0.263,0.106
WDR37 isoform 2 (UniProt Q9Y2I8),0.013,0.068,-0.019,-0.138,0.039,0.01,0.012,0.028,-0.018,0.04,0.078,-0.022,-0.005,-0.049,0.007,-0.049,-0.004,0.078,0.246,-0.005
USP24 (UniProt Q9UPU5),0.114,-0.026,0,0.012,-0.047,0,0.052,-0.042,0.011,-0.053,-0.04,-0.1,-0.047,0.073,-0.072,-0.062,0.055,-0.025,-0.123,0.137
VWA8 (UniProt A3KMH1),-0.07,0.042,0.023,0.019,-0.059,0.034,0.011,0.032,0.025,0.022,-0.027,-0.071,0.048,-0.005,0.002,-0.094,0.056,0.024,-0.01,-0.034
TRAM1 (UniProt Q15629),0.024,-0.063,-0.006,0.048,0.005,0.027,0.02,-0.101,0.028,0.015,-0.216,-0.161,0.031,0.008,-0.004,0.066,0.062,0.095,-0.001,-0.759 (active)
UBE2S (UniProt Q16763),0.024,-0.015,0.004,0.009,0.057,0.013,0.049,-0.007,0.044,0.03,-0.025,-0.214 (active),0.005,0.195,-0.009,0.015,0.048,-0.004,-0.048,0.024
TUT4 (UniProt Q5TAX3),-0.124,-0.106,-0.081,-0.121,0.449,-0.129,-0.008,-0.124,0.069,0.027,-0.064,-0.229,-0.15,-0.219,-0.041,0.046,0.018,-0.012,0.566 (active),-0.235
TMEM177 (UniProt Q53S58),0.043,0.045,-0.008,0.048,-0.092,0.05,0.05,-0.038,0.005,-0.019,-0.092,0.051,0.047,-0.052,0.002,0.048,0.219,0.035,-0.103,-0.075
TMEM63B (UniProt Q5T3F8),0.095,0.014,0.006,0.004,0.051,0.009,-0.011,-0.044,0.014,-0.038,-0.001,0.071,-0.019,0.039,0.041,0.011,-0.052,-0.052,0.042,-0.073
TMEM161A (UniProt Q9NX61),-0.045,0.12,0.014,-0.012,-0.059,0.045,0.225,-0.048,0.024,-0.017,0.033,-0.477 (active),-0.08,0.049,0.034,0.014,-0.009,0.088,-0.026,-0.265
WDHD1 (UniProt O75717),0.057,-0.043,0.013,0.072,-0.053,0.066,0.095,0.022,0.053,0.055,-0.209,-0.458 (active),0.079,0.071,-0.018,-0.033,0.051,0.072,-0.063,-0.118
TTI1 (UniProt O43156),0.147,-0.027,0.086,-0.026,0.02,0.082,0.095,-0.016,0.135,0.068,-0.208,-0.431 (active),0.08,-0.024,-0.083,-0.038,0.048,0.04,0.134,-0.134
XPO6 (UniProt Q96QU8),0.008,-0.221,0.041,-0.369,0.767 (active),0.082,0.13,0.028,0.068,-0.003,-0.054,-0.536 (active),-0.017,-0.249,-0.011,0.174,0.065,0,0.018,-0.134
